Results as given in the supplement of paper PMC6555819.

Test system: VDR:RXRa (NR concentration 270 nM, RXRa partner concentration 90 nM)
Test: PBM binding z-score (relative to random genomic background probes); higher = stronger binding; sequences stand for … in GC…GCGATTGACAGCGTAGAATGAAGG
Method: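 Protein-binding microarray (Agilent 4x180K custom design, double-stranded 60-nt probes: 5' GC cap, 34-nt variable region, 24-nt constant primer region; full probe sequence given). Purified or IVT nuclear receptor:RXRα heterodimers (3:1 NR:RXRα, mostly 270:90 nM) or homodimers were incubated for 1 h in PBS with 2% milk and no ligand, then detected with Alexa488 antibodies. Fluorescence from o1-orientation probes (~5 replicates averaged) was converted to z-scores against 500 random hg19 background probes. Variable regions are seed direct-repeat (DR0–DR5) sites, all their single-nucleotide variants and half-site ablations.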

Sequence | PBM binding z-score
CGTCAAAGTTCAACTAAGGTGACGTAAAGCACGC | 4.87
CCTTCCGGGTCAAGGTTATAGCACGGGTGGTACG | 3.38
ATATGTAGGTTACACCCGGGTCATTCAGGCTATG | 4.27
CAAAGTAGGTCAAAGGTCAAAGTCGAGCCAACCA | 6.63
TCTTGTAGATAAAAGGTTAAGAAAGCCGAAGCCT | 1.2
ACTATTAGTTGACTTAAGGCAACCGATACGACGC | 0.358
ATCTCTAGGTAACAAGTTCAGTCAAAGAGAGGAC | 1.74
CGTCCAAGGTCAAAGGTCAGTGATGAGATGACGG | 6.62
CCTCGGAGGACAACAGAAGGTCAGAGCTGCCAGA | 1.35
TCGAGTAGGTTAGTCGGGGCGTTCAGCCAACATA | 1.48
AGTTAAAGTTCAGGACGAGGTAACGTAAAGCACG | 3.01
CCTACTGGGCCACGAAAGGTCATTGACTCAGTGA | 4.12
GCGACTGGGGCATCAGCTGGTTACCATAACTTAA | -0.49
GCTATTAGTTGAAAAGGCAACCGAATGATTCTCG | -0.31
CGTCCAGGGTCAAGGTCAGTGAAAGAGACTCGAA | 4.79
CCTAGTTGGTCAAGGTGACACACGCTATAGGTAC | 0.694
TCTTGTAGAACAAAGGTTAAGAAAGCCGAAGCCT | 1.18
CATACAGGTTCAGCTAGGCCAGAGTAGGGACGGC | 1.99
CGTCAAAGTTCAAATAAGGTAACGTAAAGCACGC | 4.74
GGAACGAGGGCAAGTTGATATCAGAGTTTGATGG | 1.42

Sequence | PBM binding z-score
GCTATTAGTTGAACGGGCAACCGAATGATTCTCG | -0.187
AATACAGGGTCATCGTAGGCCAGATTACGCACAG | 5.22
TTGCCTAGGTCATGCGGGCCAGTATAGTGTCGGC | 2.8
ATCTCTGGGTAAAAGTTCAGTGAATCCCGAGGAT | 1.25
CCTAGCAGTCCAGGGTCACTCAAGCATTTCGCTT | 2.69
CGTCCAAGGTCAATGCTAGGTCAGTTAAAGCATT | 5.01
TCTTGTCGATCAGCAGGTTAAGAAAGCTGGCCAA | 0.358
GGAACGAGGGCATTCGAGTTGATAGCTTGGCGAT | 3.55
CCGACTGGGGCATAAGGTTACCAGAAGCCAGCCC | 0.214
GCATATGGGTAATACAAGGTGAAAGTCCGATTGT | 0.212
CCTCGGAGGACAACAGGAGGACAGAGCTGCCAGA | -0.461
CGAACTAGGTCAGAACAGGACAGTGACGGATGAT | 0.542
CCTACTGGGCCACGAAAGGACATTGATTCAGTGA | -0.289
TCTATTAGTTGAATGGCAACCGACGAGTCCGTTT | 0.746
CAAACTAGGTCAAGGTCAGAGTCGGTTTGTGCCA | 3.93
CCTCGGAAGACAACAGGAGGTCAGAGCTGCCAGA | 1.5
CGAACTAGGTCAGAACAGGACAGTGCAGGATGAT | 0.787
ACTCGCAGGCCAAGTTTGGGTCACTCAAACAAAG | 0.787
ACAGACAGGCGATGAAGGTAACTCAGGCTATCAT | -0.262
CCTGGGAGGACAACAGGAGGTCAGAGCTGCCAGA | 1.99
